# Test results: PubChem BioAssay (Tox21)
# Calls of active or inactive are those of the source. The call rests on the fitted dose curve; in most records, active means well fitted curve in the direction sought with a large enough effect in the repeat runs; inconclusive means weak or mixed curves; inactive means flat fitted curve, though single readings scatter.
# Assay: qHTS assay to test for compound auto fluorescence at 460 nm (blue) in HepG2 cells (AID 720687)
# Conditions: autofluorescence 405/460 nm, 1 h; series mostly up to 91.3 µM; fluorescence, % of fluorescent control: at the top concentration
# Method in brief: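 Cells (2,000/well in MEM with 10% FBS) attached overnight at 37 C, then were exposed to compound or DMSO for 1 hr at 37 C, 5% CO2. Fluorescence read at Ex/Em 405/460 nm, expressed as triamterene-equivalent signal.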
# On the % scale 0 is the no-effect control and ±100 the full control effect.
Structure (SMILES),"fluorescence, % of fluorescent control",outcome
COC(=O)c1ccc(I)cc1S(=O)(=O)NC(=O)Nc1nc(C)nc(OC)n1,-0.0312% (inactive),
CCCOC(C(=O)OC1CCN(C)CC1)(c1ccccc1)c1ccccc1,-0.133% [at 46 µM] (inactive),
CCC(C)O (stereo not drawn),0.0208% [at 95.7 µM] (inactive),
CCCCc1ncc(/C=C(\Cc2cccs2)C(=O)O)n1Cc1ccc(C(=O)O)cc1,-0.0526% [at 46 µM] (inactive),
CCCCNc1ccc(C(=O)OCCOCCOCCOCCOCCOCCOCCOCCOCCOC)cc1,-0.0219% [at 18.6 µM] (inactive),
CC(C)Nc1ccc(NC(C)C)c2c1C(=O)c1ccccc1C2=O,-0.0345% [at 46 µM] (inactive),
CC[N+]1(CC)CCC(=C(c2ccccc2)c2ccccc2)C1C (stereo not drawn),0.0104% [at 46 µM] (inactive),
CC(C)OC(=O)C(C)N(C(=O)c1ccccc1)c1ccc(F)c(Cl)c1 (stereo not drawn),0.009% (inactive),
Cc1cccc(C)c1NC(=O)CN(CC(=O)O)CC(=O)O,-0.0697% [at 46 µM] (inactive),
OC(CN1CCC(Cc2ccc(F)cc2)CC1)c1ccc(Cl)cc1 (stereo not drawn),-0.0226% [at 46 µM] (inactive),
O=C(c1ccc(F)cc1)C1CCN(CCn2c(=S)[nH]c3ccccc3c2=O)CC1,-0.0194% [at 46 µM] (inactive),
CCCCC,,inactive
CCCCCCCC#N,0.0131% (inactive),
O=[N+]([O-])c1ccc(NCCO)c(OCCO)c1,-0.521% (inactive),
C=CCOC(=O)CCC1CCCCC1,0.0172% (inactive),
O=C(OCCCCCCOC(=O)c1ccccc1)c1ccccc1,-0.166% (inactive),
C/C=C/C(=O)CC,-0.0002% [at 18.6 µM] (inactive),
CCCCC(CC)COC(=O)CCCCCCCCC(=O)OCC(CC)CCCC (stereo not drawn),0.0062% (inactive),
CCOc1ccc(O)cc1,0.0334% (inactive),

Structure (SMILES),"fluorescence, % of fluorescent control",outcome
CC[N+](C)(CC)CCOC(=O)C(O)(c1ccccc1)C1CCCCC1 (stereo not drawn),-0.043% [at 46 µM] (inactive),
O=C(O)CC(=O)C(=O)O,-0.0135% (inactive),
O=S(=O)(Oc1ccc(Cl)cc1)c1ccccc1,-0.0667% (inactive),
COC(C)OC,-0.0566% (inactive),
O=C(NCCO[N+](=O)[O-])c1cccnc1,-0.225% [at 46 µM] (inactive),
CCN(CC)CCOC(=O)C(c1ccccc1)C1CCCCC1 (stereo not drawn),0.0114% [at 46 µM] (inactive),
O=C1c2ccccc2S(=O)(=O)N1CCCCN1CCN(c2ncccn2)CC1,0.0047% [at 46 µM] (inactive),
CC1OC(=O)C(C)OC1=O (stereo not drawn),0.226% (inactive),
C=CC(=O)OCCOc1ccccc1,-0.0859% (inactive),
CCC(Cl)CCC(Cl)C(Cl)CC(Cl)C(Cl)C(Cl)CCl (stereo not drawn),0.0049% (inactive),
COc1ccc(C(=O)c2ccc(OC)cc2O)c(O)c1,0.182% (inactive),
Brc1c2ccccc2cc2ccccc12,1.62% (inactive),
O=C1C(O)=C(O)C(=O)C(O)=C1O,-0.0005% [at 46 µM] (inactive),
CCCCC(CC)COC(=O)COc1ccc(Cl)cc1Cl (stereo not drawn),-0.0255% [at 95.7 µM] (inactive),
C[N+]1(CC2COC(c3ccccc3)(C3CCCCC3)O2)CCCCC1 (stereo not drawn),-0.0265% [at 46 µM] (inactive),
COc1ccc(C)cc1[N+](=O)[O-],0.146% [at 95.7 µM] (inactive),
CNC(=O)CN(CCN(CCN(CC(=O)[O-])CC(=O)NC)CC(=O)[O-])CC(=O)[O-].O.[Gd+3],,inactive
Cc1c(N)cccc1[N+](=O)[O-],-0.103% [at 95.7 µM] (inactive),
c1cc(CCCc2ccncc2)ccn1,0.162% (inactive),
